Experimental findings from PubChem BioAssay (NCATS) are described below.

Results filed as inconclusive are left out. Values without a mark were called inactive. Activity calls are given as the source filed them. Calls follow the shape of the dose curve; as a rule, active = well fitted curve in the direction sought with a large enough effect; inconclusive = small, poorly fitted or top-dose-only effect, or another doubt; inactive = no such curve, though single readings can be large; an effect the other way counts as inactive or inconclusive.

The nature of experiment [1]: Quantitative High-Throughput drug screen in 47 multiple myeloma cell lines against the NCATS MIPE library collection: KMS21BM_JCRB cell viability assay (AID 1918974). Also: potency is read from the fitted curve at half-maximal effect. Conditions: ATP luminescence, 48 h; viability: at 45.8 µM. An outline of the steps: (§1)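 Myeloma cells (500 per well) were exposed to MIPE 4.0 compounds by pin transfer and incubated 48 hours at 37C, 5% CO2. Viability was read as ATP by CellTiter-Glo luminescence, normalised to DMSO (100%) and media-only (0%) wells.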

The nature of experiment [2]: Quantitative High-Throughput drug screen in 47 multiple myeloma cell lines against the NCATS MIPE library collection: KMS26_JCRB cell viability assay (AID 1918975). Also: nearly all actives have a fitted effect of over 45% in size. Also: potency is read from the fitted curve at half-maximal effect. An outline of the steps: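 Viability readout: CellTiter-Glo luminescence following 5 min room-temperature incubation with reagent. Prior exposure: 48 h, 37C, humidified 5% CO2, 500 cells per well.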
Experiment [3] can be described thus: Quantitative High-Throughput drug screen in 47 multiple myeloma cell lines against the NCATS MIPE library collection: MOLP8_DSMZ cell viability assay (AID 1918977). Also: nearly all actives have a fitted effect of over 45% in size. Also: potency is read from the fitted curve at half-maximal effect. An outline of the steps: (§2)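 Inhibition of viability over 48 h was scored by ATP content (CellTiter-Glo) in 500-cell wells. Zero and full viability were defined by media-only and DMSO-only wells.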

Experiment [4] is described as follows: Quantitative High-Throughput drug screen in 47 multiple myeloma cell lines against the NCATS MIPE library collection: NCIH929_DSMZ cell viability assay (AID 1918978). Also: nearly all actives have a fitted effect of over 35% in size. Also: potency is read from the fitted curve at half-maximal effect. An outline of the steps: as §2
The nature of experiment [5]: Quantitative High-Throughput drug screen in 47 multiple myeloma cell lines against the NCATS MIPE library collection: MM1R_ATCC cell viability assay (AID 1918981). Also: nearly all actives have a fitted effect of over 35% in size. Also: potency is read from the fitted curve at half-maximal effect. In outline: as §2
Experiment [6] is described as follows: Quantitative High-Throughput drug screen in 47 multiple myeloma cell lines against the NCATS MIPE library collection: KMS28PE_JCRB cell viability assay (AID 1918983). Also: nearly all actives have a fitted effect of over 35% in size. Also: potency is read from the fitted curve at half-maximal effect. In outline: as §2
A short description of experiment [7]: Quantitative High-Throughput drug screen in 47 multiple myeloma cell lines against the NCATS MIPE library collection: L363_DSMZ cell viability assay (AID 1918984). Also: nearly all actives have a fitted effect of over 40% in size. Also: potency is read from the fitted curve at half-maximal effect. Particulars: L363 myeloma viability, CellTiter-Glo ATP luminescence, 48 h; viability (% of control): at 45.8 µM. In outline: as §2
Experiment [8] can be described thus: Quantitative High-Throughput drug screen in 47 multiple myeloma cell lines against the NCATS MIPE library collection: OCIMY5_PLB cell viability assay (AID 1918988). Also: nearly all actives have a fitted effect of over 65% in size. Also: potency is read from the fitted curve at half-maximal effect. An outline of the steps: as §2
A short description of experiment [9]: Quantitative High-Throughput drug screen in 47 multiple myeloma cell lines against the NCATS MIPE library collection: OPM1_PLB cell viability assay (AID 1918989). Also: nearly all actives have a fitted effect of over 40% in size. Also: potency is read from the fitted curve at half-maximal effect. As to viability (% of control): series mostly up to about 46 µM. In outline:
as §2

Experiment [10] can be described thus: Quantitative High-Throughput drug screen in 47 multiple myeloma cell lines against the NCATS MIPE library collection: SKMM1_PLB cell viability assay (AID 1919863). Also: nearly all actives have a fitted effect of over 35% in size. Also: potency is read from the fitted curve at half-maximal effect. As to viability: series mostly up to about 46 µM. Particulars: SKMM1 myeloma viability, CellTiter-Glo ATP, 48 h; viability: stronger effect = lower value. In outline:
as §2

A short description of experiment [11]: Quantitative High-Throughput drug screen in 47 multiple myeloma cell lines against the NCATS MIPE library collection: U266_ATCC cell viability assay (AID 1919864). Also: nearly all actives have a fitted effect of over 35% in size. Also: potency is read from the fitted curve at half-maximal effect. An outline of the steps:
as §2

The nature of experiment [12]: Quantitative High-Throughput drug screen in 47 multiple myeloma cell lines against the NCATS MIPE library collection: XG6_PLB cell viability assay (AID 1919865). Also: nearly all actives have a fitted effect of over 40% in size. Also: potency is read from the fitted curve at half-maximal effect. In outline: as §2
A short description of experiment [13]: Quantitative High-Throughput drug screen in 47 multiple myeloma cell lines against the NCATS MIPE library collection: XG1_PLB cell viability assay (AID 1919866). Also: nearly all actives have a fitted effect of over 35% in size. Also: potency is read from the fitted curve at half-maximal effect. An outline of the steps: as §2
The nature of experiment [14]: Quantitative High-Throughput drug screen in 47 multiple myeloma cell lines against the NCATS MIPE library collection: OCIMY1_PLB cell viability assay (AID 1918979). Also: nearly all actives have a fitted effect of over 35% in size. Also: potency is read from the fitted curve at half-maximal effect. As to viability: series mostly up to about 46 µM. An outline of the steps:
as §2

Experiment [15] in a line: Quantitative High-Throughput drug screen in 47 multiple myeloma cell lines against the NCATS MIPE library collection: MM1S_ATCC cell viability assay (AID 1918980). Also: nearly all actives have a fitted effect of over 45% in size. Also: potency is read from the fitted curve at half-maximal effect. As to viability (% of control): series mostly up to about 46 µM. In outline:
as §2

A short description of experiment [16]: Quantitative High-Throughput drug screen in 47 multiple myeloma cell lines against the NCATS MIPE library collection: KMS34_JCRB cell viability assay (AID 1918985). Also: nearly all actives have a fitted effect of over 40% in size. Also: potency is read from the fitted curve at half-maximal effect. An outline of the steps: as §2
The nature of experiment [17]: Quantitative High-Throughput drug screen in 47 multiple myeloma cell lines against the NCATS MIPE library collection: MMM1_PLB cell viability assay (AID 1918976). Also: nearly all actives have a fitted effect of over 35% in size. Also: potency is read from the fitted curve at half-maximal effect. An outline of the steps: as §2
A short description of experiment [18]: Quantitative High-Throughput drug screen in 47 multiple myeloma cell lines against the NCATS MIPE library collection: LP1_DSMZ cell viability assay (AID 1918982). Also: nearly all actives have a fitted effect of over 35% in size. An outline of the steps:
as §2

A short description of experiment [19]: Quantitative High-Throughput drug screen in 47 multiple myeloma cell lines against the NCATS MIPE library collection: KMS20_JCRB cell viability assay (AID 1918973). Also: nearly all actives have a fitted effect of over 45% in size. Also: potency is read from the fitted curve at half-maximal effect. An outline of the steps: as §1
The nature of experiment [20]: Quantitative High-Throughput drug screen in 47 multiple myeloma cell lines against the NCATS MIPE library collection: OCIMY7_PLB cell viability assay (AID 1918987). Also: series mostly up to about 46 µM; nearly all actives have a fitted effect of over 65% in size. Particulars: OCI-MY7 myeloma viability, CellTiter-Glo ATP, 48 h; viability (% of DMSO): at 45.8 µM. An outline of the steps:
as §2

Consider `Cn1c(=O)c(-c2c(Cl)cccc2Cl)cc2cnc(Nc3cccc(C(=O)O)c3)nc21`, for which the Potency was 0.0833 µM (active) in [1]; 3.32 µM (active) in [2]; 2.09 µM (active) in experiment [3]; 9.35 µM (active) in [5]; 5.26 µM (active) in experiment [6]; 0.59 µM (active) in experiment [7]. The Potency in [8] was 13.2 µM (active); in experiment [10] it was 2.09 µM (active); in experiment [12], 0.187 µM (active); in experiment [13] it was 0.296 µM (active). For the same compound, the Potency entry in experiment [4], in experiment [9] and in [11] was “inactive” in each case.
As for `COc1ccc(-c2nc3ccc(C4=NNC(=O)CC4C)cc3[nH]2)cc1` (stereo unspecified), the Potency result in experiment [1], in experiment [2], in [3], in [14], in [5] and in experiment [6] was “inactive” in each case. The Potency result in [7], in [16], in [8], in [12] and in [13] was “inactive” each time. Also, in [15], the Potency is 23.5 µM (active). For the same compound, the viability in [10] is 101%.
Regarding `O=C(O)CCC=CCC[C@@H]1[C@H](N2CCCCC2)[C@@H](O)C[C@@H]1OCc1ccc(-c2ccccc2)cc1`, the Potency result in experiment [2], in experiment [17], in experiment [3], in [4], in [15] and in experiment [5] was “inactive” throughout. The Potency entry in experiment [18], in experiment [6], in experiment [16], in [8], in experiment [11] and in experiment [12] was “inactive” each time. For the same compound, the viability in experiment [10] was 114%.
Take `CC(NCCc1ccc(O)cc1)C(O)c1ccc(O)cc1` (stereo unspecified): the Potency entry in experiment [2], in experiment [3], in experiment [4], in experiment [14], in experiment [7] and in [16] was “inactive” throughout. Further, the Potency entry in experiment [9], in experiment [11], in experiment [12] and in experiment [13] was “inactive” each time. In addition, the Potency is 14.8 µM (active) in [17], 5.9 µM (active) in experiment [15], 4.18 µM (active) in [5] and 0.132 µM (active) in [8]. Also, the viability in [10] is 131%.
On to `CC(C)=CCCC(C)=CCCC(C)=CCCC(C)=CCCC(C)=CCCC(C)=CCCC(C)=CCCC(C)=CCCC(C)=CCO`, for which the Potency result in experiment [2], in [17], in experiment [4], in experiment [14], in experiment [15] and in experiment [5] was “inactive” in each case. The Potency entry in [18], in [6], in experiment [7], in experiment [16], in [9] and in experiment [12] was “inactive” each time. Further, the Potency result in [13] is “inactive”. Further, in experiment [3], the Potency was 9.35 µM (active).
For `COc1ccc2c(c1)CC[C@H]1[C@@H]2CC[C@]2(C)[C@@H](NCCCCCCN3C(=O)C=CC3=O)CC[C@H]12`, the Potency entry in experiment [19], in experiment [4], in [14], in experiment [6], in [16] and in experiment [12] was “inactive” throughout. Further, the Potency entry in experiment [13] is “inactive”. In experiment [10], the viability was 134%. In [11], the Potency was 20.9 µM (active).
Take `CNC(=O)c1cc(COc2nnc(Nc3ccc(Cl)cc3)c3ccoc23)ccn1`: the Potency result in experiment [19], in [15], in [9] and in experiment [11] was “inactive” each time. Moreover, the Potency is 23.5 µM (active) in [14], 20.9 µM (active) in experiment [8] and 23.5 µM (active) in experiment [10].
As to `CCOC(=O)c1c(CSc2ccccc2)n(C)c2cc(Br)c(O)c(CN(C)C)c12`, the Potency in experiment [2] is 11.8 µM (active); in experiment [17], 18.7 µM (active); in [3], 5.9 µM (active); in [14], 16.6 µM (active); in experiment [15], 20.9 µM (active); in experiment [6], 18.7 µM (active). Besides, the Potency in experiment [7] was 20.9 µM (active); in [16], 11.8 µM (active); in experiment [8], 16.6 µM (active); in experiment [10], 6.62 µM (active); in experiment [12], 14.8 µM (active). For the same compound, the Potency entry in experiment [4] was “inactive”.
Take `CC(C)Oc1cc(Nc2nc(N[C@@H](C)c3ccc(F)cn3)ncc2Cl)[nH]n1`: the Potency in experiment [19] is 4.69 µM (active); in experiment [4], 5.26 µM (active); in experiment [15], 23.5 µM (active); in experiment [5] it was 26.4 µM (active); in [7], 23.5 µM (active); in [8] it was 26.4 µM (active). Besides, the figures for the Potency in experiment [9], in [12] and in [13] were 3.72 µM (active), 7.43 µM (active) and 14.8 µM (active), respectively.
As for `CN1CC(=O)NC1=NC(=O)Nc1cccc(Cl)c1`, the Potency in experiment [2] is 18.7 µM (active); in experiment [17] it was 20.9 µM (active); in experiment [3] it was 10.5 µM (active); in experiment [4], 16.6 µM (active); in experiment [14] it was 26.4 µM (active); in [15], 26.4 µM (active). The Potency in [5] was 18.7 µM (active); in experiment [8], 23.5 µM (active); in experiment [9], 18.7 µM (active); in [10], 18.7 µM (active); in experiment [11], 20.9 µM (active); in [12] it was 23.5 µM (active). In addition, the Potency in experiment [13] was 29.6 µM (active). The Potency result in experiment [6] is “inactive”.
`NS(=O)(=O)c1cc(Cl)c(Cl)c(S(N)(=O)=O)c1`: the Potency entry in experiment [2], in experiment [3], in experiment [4], in experiment [14], in experiment [15] and in experiment [5] was “inactive” in each case. The Potency entry in experiment [6], in experiment [20], in experiment [8], in experiment [11] and in experiment [13] was “inactive” in each case. The Potency in experiment [17] is 18.7 µM (active).
